# Shown is part of a subset that was picked to be rich in hits.
# N370S GC – qHTS Assay for Inhibitors and Activators of N370S glucocerebrosidase as a Potential Chaperone Treatment of Gaucher Disease | Lysosomal acid glucosylceramidase (Homo sapiens), P04062 | N370S GC spleen homogenate, 4MU-glucoside fluorescence | Potency, µM (titrated, usually from 59.4 µM), actives largely listed as inhibitors | 330,000 compounds, 0.092% hits | AID 2101, 2009
# a7 integrin act – qHTS for Activators of Integrin-Mediated Alleviation for Muscular Dystrophy; alpha7betagal myoblasts, beta-gal FDG fluorescence, 48 h; Potency, µM (top dose mostly 38.3 µM), usual class: activators; 350,000 compounds, 0.064% hits; AID 624291, 2012; note: nearly all actives have a fitted effect of over 60% in size
#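 Alpha7betagal+/- myoblasts (passage 13) were plated 16-24 hr, then exposed to compounds (1:260 dilution of DMSO stock) for 48 hours at 37C. After MPER lysis, β-galactosidase reporter activity was read as FDG fluorescence (ex 480/em 540) after 30 minutes.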
# Anesthetic bind – qHTS Assay for Identification of Novel General Anesthetics; Potency, µM (top dose mostly 77.5 µM), usual class: inhibitors; apoferritin/1-aminoanthracene competitive binding, fluorescence; AID 485281, 2010; 350,000 compounds, 0.074% hits; Ferritin light chain (Equus caballus), P02791; note: nearly all actives have a fitted effect of over 20% in size
# Target sequence (P02791 2-175 limits assumed): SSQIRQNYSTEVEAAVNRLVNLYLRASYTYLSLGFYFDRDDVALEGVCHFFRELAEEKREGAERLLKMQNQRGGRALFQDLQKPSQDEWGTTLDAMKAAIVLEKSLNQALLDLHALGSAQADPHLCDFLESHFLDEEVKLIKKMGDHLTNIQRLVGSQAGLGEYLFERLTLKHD
#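 Horse-spleen apoferritin (10 uM) in 50% saturated 1-aminoanthracene in PBS was incubated 10 min at room temperature with compound. Fluorescence (ex 380, em 535 nm) was normalized to free and bound 1-AMA, with concentration-response fitted by a four-parameter Hill equation.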
# GRP78 ERSR act – qHTS for Inducers of the Endoplasmic Reticulum Stress Response (ERSR) in Human Glioma: qHTS. 420,000 compounds, 0.02% hits. U87-MG GRP78 promoter luciferase reporter, 16 h. Potency, µM, most hits filed as activators; note: series mostly up to about 76 µM; nearly all actives have a fitted effect of over 35% in size
#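 ERSR induction read as luciferase luminescence (Bright-Glo, 10 min at room temperature) in stably transfected human U87-MG glioma cells exposed to compounds for 16 h, using GRP78 as sensor.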
# CBFb RUNX1 block – qHTS Assay for Compounds Blocking the Interaction Between CBF-beta and RUNX1 for the Treatment of Acute Myeloid Leukemia. AlphaScreen CBFb-His/RUNX1-biotin binding, biochemical. Potency, µM (titrated, usually from 59.8 µM), actives largely listed as inhibitors. 230,000 tested, under 10 active
#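 Bead-based AlphaScreen assay; binding partners His-tagged CBF-beta and biotinylated RUNX1 at 30 nM each. Compound exposure 15 min after a 20-min protein preincubation; bead step 90 min; all steps at room temperature.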
# ClpP mod – qHTS Assay for Activators of ClpP | 340,000 compounds, 1.9% hits | purified B. subtilis ClpP, FRET peptide cleavage, 20 min | AID 651965, 2013 | ATP-dependent Clp protease proteolytic subunit (Bacillus subtilis (strain 168)), P80244 | Potency, µM (titrated, usually from 57.5 µM); active = well fitted falling curve with a large enough effect; inconclusive = small, poorly fitted or top-dose-only effect; inactive = no such curve, though single readings can be large or run the other way; note: the source files actives as falling curves though it sought activators and does not explain the sign; nearly all actives have a fitted effect of over 65% in size
# Target sequence (P80244 whole entry, looked up): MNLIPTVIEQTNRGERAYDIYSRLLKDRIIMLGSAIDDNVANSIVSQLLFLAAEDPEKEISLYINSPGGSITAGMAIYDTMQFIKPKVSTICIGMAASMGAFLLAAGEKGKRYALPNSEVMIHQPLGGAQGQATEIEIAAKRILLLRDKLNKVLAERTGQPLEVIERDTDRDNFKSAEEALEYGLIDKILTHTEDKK
#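 FRET quenching reversal measured ClpP activation: 10 microg/mL B. subtilis ClpP at pH 8 with the FRET-FV decapeptide, read at 430 nm after 320 nm excitation. The 20-min minus 0-min signal was scaled between DMSO/no-enzyme wells and ADEP (5.8 microM final).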
# A number is an active result; i = inactive; ? = inconclusive; nt = no result given; ! = repeats disagree; [ ] = remark or other dose. Unless noted, calls come from the whole dose curve; as a rule, active = well fitted curve in the direction sought with a large enough effect; inconclusive = small, poorly fitted or top-dose-only effect, or another doubt; inactive = no such curve, though single readings can be large; an effect the other way counts as inactive or inconclusive.
SMILES,N370S GC,a7 integrin act,Anesthetic bind,GRP78 ERSR act,CBFb RUNX1 block,ClpP mod
CN(C)c1nc2cc3c(cc2cc1CN(CC1CCCO1)C(=O)/C=C/c1cccs1)OCO3 (stereo not drawn),nt,nt,nt,i,nt,nt
O=c1nc2c(-c3ccc(F)cc3Cl)n[nH]n2c2ccccc12,nt,nt,i,i,nt,i
COc1ccc2[nH]c3c(NCCN(C(C)C)C(C)C)ncnc3c2c1,i,i,i,i,i,17.8µM
COc1ccc(CNC(=O)c2[nH]c(C)c(C(C)=O)c2C)cc1,i,i,i,i,nt,nt
COc1cccc(NC(=O)CN(C)C(=O)c2ccc(-c3ccc(Cl)cc3)o2)c1,i,i,nt,i,nt,?
CCC(=O)NC(c1ccccc1Cl)c1c(O)ccc2ccccc12 (stereo not drawn),i,i,i,i,i,i
COc1ccc(C(O)c2nc(/C=C/c3ccc(C(F)(F)F)cc3)cs2)cc1 (stereo not drawn),nt,nt,nt,i,nt,25.1µM
COCCN(C(=O)COC(=O)Cc1coc2cc3c(cc12)CCC3)c1c(N)n(Cc2ccccc2)c(=O)[nH]c1=O,i,i,nt,i,nt,18µM
CCOc1ccc(/C=C/c2ccc3ccccc3[n+]2C)cc1OCC,nt,nt,nt,i,nt,i
Cc1ccc(N(C(=O)COc2ccccc2C)S(=O)(=O)c2ccc(Cl)cc2)cc1,nt,nt,?,i,nt,0.71µM
COc1cccc(-c2nc3cc(SC)ccc3cc2CN(C(=O)c2csc(C)n2)C2CC2)c1,nt,nt,nt,i,nt,nt
CN(CC(=O)Nc1cccc(F)c1)C(=O)c1cc(-c2ccccc2)nc2ccccc12,i,i,nt,i,nt,i
CC(C)Cc1nc2cc(NS(=O)(=O)N(C)C)cc(C(=O)N3CCc4ccccc4C3)c2n1C,nt,nt,nt,i,nt,nt
CCOc1ccccc1-c1n[nH]c(=S)o1,i,i,i,i,i,?
Cc1cc(OCC(=O)NC(C)C)ccc1Cl,i,4µM,i,i,i,nt
CCOc1ccc(S(=O)(=O)N2CCCCC2)cc1NC(=O)C1CCC1,i,i,nt,i,nt,14.1µM
CCOC(=O)c1c(CSc2ccccc2)n(C)c2cc(Br)c(OCC(O)CNC(CO)(CO)CO)cc12 (stereo not drawn),14.1µM,i,i,i,i,i
CCOc1ccc(-c2cc(NC(=O)c3ccccc3)c(C(=O)OC)s2)cc1,nt,nt,i,i,nt,35µM
COc1cccc(CNC(=O)c2c(OC)cc(=O)n3c2CCN(C(=O)c2cc(C)ccc2C)CC3)c1,nt,nt,nt,i,nt,nt
COc1cc(=O)n2c(c1C(=O)N(C)Cc1nonc1C)CCN(Cc1cccc3ccccc13)CC2,nt,nt,nt,i,nt,nt
Cc1cc(N2CCOCC2)nc2ccc(NC(=O)C3CCC(C)CC3)cc12 (stereo not drawn),?,i,i,i,i,14µM
O=P(O)(O)C(O)(Cc1cnc2ccccn12)P(=O)(O)O,nt,nt,nt,i,nt,nt
Cc1ccc(/C=C/c2nnc(-c3cccs3)o2)cc1,i,i,i,i,i,8.9µM
Cc1ccc(-n2nc(CO)c(C(=O)NCCCc3ccccc3)n2)cc1C,nt,nt,?,i,nt,31.6µM
Cc1onc(-c2ccccc2Cl)c1C(=O)Nc1nnc(-c2ccc(F)cc2)s1,i,i,i,i,i,i
SMILES,N370S GC,a7 integrin act,Anesthetic bind,GRP78 ERSR act,CBFb RUNX1 block,ClpP mod
Cc1ccc(C2C3=C(CC(C)(C)CC3=O)N=C3c4ccccc4C(=O)C32)cc1 (stereo not drawn),16µM,i,?,i,i,i
COCCN1C2=C(C(=O)CC(C)(C)C2)C(c2ccc(OC)c(OC)c2)C2=C1CC(C)(C)CC2=O,i,i,i,i,nt,10µM
O=C(CC1CCCCC1)N1CCN(c2ccccn2)CC1,i,i,i,i,i,31.6µM
CCN1CCN(C(=O)Cn2c(-c3cccs3)cc3cc(Cl)ccc32)CC1,nt,nt,i,i,nt,32µM
C[C@@H](C1=C(CCN(C)C)Cc2ccccc21)c1ccccn1,i,nt,nt,i,i,nt
CCN(CC)C(=O)c1c([N+](=O)[O-])c(C(C)(C)C)nn1C,i,i,i,i,i,25.1µM
Cc1nc(C)c(-c2ccc(SCC(=O)Nc3ccc(F)cc3F)nn2)s1,i,i,i,i,nt,?
COc1cccc(/C=N/NC(=O)CSc2ccccc2C)c1OC,i,i,i,i,i,i
CC(C)Cc1nnc(NC(=O)CCC(=O)N2CCN(c3ccccn3)CC2)s1,i,i[7.66 µM],i,i,i,25.1µM
O=C(c1ccccc1-n1cccn1)N1CCOc2ccc(CN3CCOCC3)cc2C1,nt,nt,nt,i,nt,nt
CCOc1ccccc1C(=O)N(C)Cc1cc2cc(OC)ccc2[nH]c1=O,i,i,i,i,i,31.6µM
COc1cc(-c2c(OC)cccc2OC)cc2c1OCCN(Cc1cn[nH]c1-c1ccc(Cl)cc1)C2,nt,nt,nt,i,nt,nt
O=C(NCCc1nnc2n1CCN(Cc1cc3ccccc3o1)CC2)c1ccoc1,nt,nt,nt,i,nt,nt
O=S1(=O)NC2CCCCCN2c2ccc(F)cc21 (stereo not drawn),nt,i,i,i,i,28.2µM
CCCn1nc(Oc2nc(SC)nc(N(C)C)n2)ccc1=O,i,i,i,i,i,25µM
Cc1cc(=O)oc2cc(NC(=O)COc3cccc(C(F)(F)F)c3)ccc12,nt,i,nt,i,nt,i
COc1ccccc1C1CN(CC(=O)N2CCC(C(O)c3ccccn3)CC2)Cc2ccccc2O1 (stereo not drawn),nt,nt,nt,i,nt,nt
COc1ccc(-c2c(C)oc3c(CN4CCN(CCO)CC4)c(O)ccc3c2=O)cc1OC,i,i,i,i,i,22µM
O=C(Nc1cccc(-c2nnc(-c3ccco3)o2)c1)C(c1ccccc1)c1ccccc1,i,?,i,i,i,11.2µM
CC(=O)CC/C=C(\C)CC/C=C(/C)CC/C=C(\C)CCC=C(C)C,nt,nt,nt,i,nt,nt
c1ccc(C2[C@H]3CN(CC4CCCCC4)[C@H](c4ccccc4)C34CC2(c2cccnc2)C4)cc1 (stereo partly drawn),14µM,i,?,i,i,i
Cc1cc(C)c(C(=O)NCc2nc(-c3cccc(NC(=O)C4CCCN(C)C4)c3)oc2C)[nH]1 (stereo not drawn),nt,nt,nt,i,nt,nt
CCOc1ccc2[nH]c(=O)c(CN(CCO)C(=O)c3ccc(OC)c(OC)c3)cc2c1,i,i,i,i,i,28.2µM
CC(C)c1ccc(-c2cc(C(=O)N3N=C(C(F)F)CC3(O)C(F)F)c3ccccc3n2)cc1 (stereo not drawn),?,i,?,i,i,28.2µM
O=C(Nc1ccccc1)N1N=C(c2cccs2)CC1c1cccs1 (stereo not drawn),?,i,i,i,?,32µM
COc1ccccc1NC(=O)c1ccc(-c2ccc(Br)cc2)o1,nt,i,i,i,i,i
O=Cc1cccc(C=O)c1,nt,nt,nt,i,nt,i
O=C(Cc1ccccc1)Nc1cccc(-c2nnc(-c3ccco3)o2)c1,i,i,i,i,i,25.1µM

# Screens from PubChem.
